PubChem BioAssay
Values joined by “and” are separate entries in the source; they are usually repeats but may differ in a detail not shown here. Equal values may be shown once. Active and inactive are the calls of the source.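 How the source made its calls: active means compounds whose cell count with miR-34 switched on is under 0.7 times the count with it off; inactive means the rest.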

Test: sensitizers of A549 cells to miR-34 induction, primary screen, imaging, A549 dox-inducible miR-34, nuclei and caspase counts (AID 1347080); further: test concentration not given here
Conditions: A549 miR-34 inducible, Hoechst nuclei count, 48 h; stronger effect = lower value; cell number ratio, induced over uninduced

Question: With CN(C)C1C(=O)C(C(=O)NCN2CCCC2)=C(O)[C@@]2(O)C(=O)C3=C(O)c4c(O)cccc4[C@@](C)(O)C3CC12 (stereo partly drawn) as the molecule, how does the fold change read?
Answer: Its fold change is 0.983 (inactive).

Question: Which fold change does the source give for C[C@]12CC(O)C3C(CCC4=CC(=O)CC[C@@]43C)C1CCC2C(=O)CO (stereo partly drawn) here?
Answer: The fold change was 0.859 (inactive).

Question: For C#C[C@]1(O)CCC2C3CCC4=CC(=O)CCC4C3CC[C@@]21CC (stereo partly drawn), which fold change is on record?
Answer: Its fold change is 0.905 (inactive).

Same assay, conditions: A549 miR-34 inducible, Hoechst nuclei count, 48 h; measured here: relative caspase fold change +Dox/-Dox

Question: With COC1C(OC(C)=O)CC(=O)OC(C)CC=CC=CC(O)C(C)CC(CC=O)C1OC1OC(C)C(OC2C[C@@](C)(OC(=O)CC(C)C)C(O)C(C)O2)C(N(C)C)C1O (stereo partly drawn) as the molecule, how does the fold change read?
Answer: Its fold change is 1.51.

Question: Which fold change does the source give for CCN1CCCC1CNC(=O)c1c(O)c(Cl)cc(Cl)c1OC (stereo not drawn) here?
Answer: Its fold change is 1.39.

Question: With CC1COc2c(C3(N)CC3)c(F)cc3c(=O)c(C(=O)O)cn1c23 (stereo not drawn) as the molecule, how does the fold change read?
Answer: Its fold change is 1.6.

Question: With CC1CC2C3CC(F)C4=CC(=O)C(Cl)=C[C@]4(C)[C@@]3(F)C(O)C[C@]2(C)[C@@]1(O)C(=O)CO (stereo partly drawn) as the molecule, how does the fold change read?
Answer: Its fold change is 1.63.

Question: With CC1CCC2C(C)C(OC(=O)CCC(=O)O)OC3O[C@@]4(C)CCC1[C@]32OO4 (stereo partly drawn) as the molecule, how does the fold change read?
Answer: Its fold change is 1.91.

Question: Which fold change does the source give for COc1cc(CNC(=O)CCCCC=CC(C)C)ccc1O here?
Answer: The fold change was 2.14.

Question: With CC(C)(C)NC(=O)C1CCC2C3CCC4NC(=O)C=C[C@]4(C)C3CC[C@]12C (stereo partly drawn) as the molecule, how does the fold change read?
Answer: Its fold change is 1.36.

Question: Which fold change does the source give for CCCCC(=O)N(Cc1ccc(-c2ccccc2-c2nn[nH]n2)cc1)C(C(=O)O)C(C)C (stereo not drawn) here?
Answer: The fold change was 1.23.

Question: With CC(=O)OC1CC2CCC3C(CC[C@@]4(C)C3CC([N+]3(C)CCCCC3)C4OC(C)=O)[C@@]2(C)CC1N1CCCCC1 (stereo partly drawn) as the molecule, how does the fold change read?
Answer: Its fold change is 1.76.

Question: With C[C@]12CCC3c4ccc(O)cc4CCC3C1CCC2O (stereo partly drawn) as the molecule, how does the fold change read?
Answer: The fold change was 1.15.

Question: Which fold change does the source give for CN1CCc2cc(Cl)c(O)cc2C(c2ccccc2)C1 (stereo not drawn) here?
Answer: The fold change was 0.98.

Question: With CC1CC2C3CCC4=CC(=O)C=C[C@]4(C)[C@@]3(F)C(O)C[C@]2(C)C1C(=O)CO (stereo partly drawn) as the molecule, how does the fold change read?
Answer: Its fold change is 1.08.

Question: With COc1cccc2c1C(=O)c1c(O)c3c(c(O)c1C2=O)C[C@@](O)(C(=O)CO)CC3OC1CC(N)C(O)C(C)O1 (stereo partly drawn) as the molecule, how does the fold change read?
Answer: Its fold change is 0.932 and 0.974.

Question: For OCC1OC(n2cnc3c(NC4CCCC4)nc(Cl)nc32)C(O)C1O (stereo not drawn), which fold change is on record?
Answer: The fold change was 1.42.

Question: Which fold change does the source give for CC=CC(=O)N(CC)c1ccccc1C here?
Answer: Its fold change is 1.8.

Question: For CC1=C(C(=O)O)N2C(=O)C(NC(=O)C(N)c3ccccc3)C2SC1 (stereo not drawn), which fold change is on record?
Answer: The fold change was 1.4.

Question: With CC(C)OC(=O)CCCC=CCC1C(O)CC(O)C1CCC(O)CCc1ccccc1 (stereo not drawn) as the molecule, how does the fold change read?
Answer: Its fold change is 2.41.

Question: With OCC1OC(n2cnc3c(NC4CCCC4O)ncnc32)C(O)C1O (stereo not drawn) as the molecule, how does the fold change read?
Answer: The fold change was 0.906.

Question: For COc1cc(C=Cc2ccc(O)cc2)cc(OC)c1, which fold change is on record?
Answer: The fold change was 1.26.

Question: With COc1ccc(CCCOc2cc(CCn3ccnc3)ccc2OC)cc1 as the molecule, how does the fold change read?
Answer: Its fold change is 0.402.

Question: With NC(C(=O)NC1C(=O)N2C(C(=O)O)=C(Cl)CSC12)c1ccccc1 (stereo not drawn) as the molecule, how does the fold change read?
Answer: Its fold change is 0.686.

Question: With C[C@]12C=CC(=O)C=C1CCC1C2C(O)C[C@@]2(C)C1CC[C@]2(O)C(=O)COC(=O)CCC(=O)O (stereo partly drawn) as the molecule, how does the fold change read?
Answer: Its fold change is 2.02.

Question: For CC#C[C@]1(O)CCC2C3CCC4=CC(=O)CCC4=C3C(c3ccc(N(C)C)cc3)C[C@@]21C (stereo partly drawn), which fold change is on record?
Answer: Its fold change is 0.861.

Question: With COCc1c(C(C)C)nc(C(C)C)c(C=CC(O)CC(O)CC(=O)O)c1-c1ccc(F)cc1 (stereo not drawn) as the molecule, how does the fold change read?
Answer: The fold change was 2.76.

Question: Which fold change does the source give for COC(=O)C[C@](O)(CCCC(C)(C)O)C(=O)OC1C(OC)=C[C@]23CCCN2CCc2cc4c(cc2C13)OCO4 (stereo partly drawn) here?
Answer: Its fold change is 0.957.

Question: For CCOC(=O)O[C@]1(C(=O)OCCl)CCC2C3CCC4=CC(=O)C=C[C@]4(C)C3C(O)C[C@@]21C (stereo partly drawn), which fold change is on record?
Answer: The fold change was 1.35.

Question: With Nc1ncnc2c1ncn2C1OC(CO)CC1O (stereo not drawn) as the molecule, how does the fold change read?
Answer: The fold change was 2.91.

Question: Which fold change does the source give for C=C1C(=CC=C2CCC[C@@]3(C)C2CCC3C(C)C=CC(O)C2CC2)CC(O)CC1O (stereo partly drawn) here?
Answer: Its fold change is 1.9.

Question: Which fold change does the source give for CC1CN(CCCn2c3ccccc3c3ccccc32)CC(C)N1 (stereo not drawn) here?
Answer: Its fold change is 1.22.

Question: For CC(C)(C)NC(=O)C1CC2CCCCC2CN1CC(O)C(Cc1ccccc1)NC(=O)C(CC(N)=O)NC(=O)c1ccc2ccccc2n1 (stereo not drawn), which fold change is on record?
Answer: The fold change was 1.27.

Question: Which fold change does the source give for O=C(OC1C(Oc2ccccc2COC(=O)C2(O)C=CCCC2=O)OC(CO)C(O)C1O)c1ccccc1 (stereo not drawn) here?
Answer: Its fold change is 1.99.

Question: Which fold change does the source give for O=c1cnn(C2OC(CO)C(O)C2O)c(=O)[nH]1 (stereo not drawn) here?
Answer: Its fold change is 0.641.

Question: With O=C(OC1CC2CC3CC(C1)N2CC3=O)c1c[nH]c2ccccc12 (stereo not drawn) as the molecule, how does the fold change read?
Answer: The fold change was 2.24.

Question: With COCC1=C(C(=O)OC(C)OC(=O)OC(C)C)N2C(=O)C(NC(=O)C(=NOC)c3csc(N)n3)C2SC1 (stereo not drawn) as the molecule, how does the fold change read?
Answer: Its fold change is 1.68.

Question: With C=CC1=C(C(=O)O)N2C(=O)C(NC(=O)C(=NO)c3csc(N)n3)C2SC1 (stereo not drawn) as the molecule, how does the fold change read?
Answer: The fold change was 1.91.

Question: With CC(=O)[C@@]1(O)CCC2C3CC(C)C4=CC(=O)CC[C@]4(C)C3CC[C@@]21C (stereo partly drawn) as the molecule, how does the fold change read?
Answer: Its fold change is 0.742.

Question: With C=CCc1ccccc1OCC(O)CN[C@]1(C)CCC[C@H](C(C)(C)NC(=O)CBr)C1 (stereo partly drawn) as the molecule, how does the fold change read?
Answer: Its fold change is 1.93.

Question: Which fold change does the source give for CN(C)C1C(=O)C(C(=O)NCN2CCCC2)=C(O)[C@@]2(O)C(=O)C3=C(O)c4c(O)cccc4[C@@](C)(O)C3CC12 (stereo partly drawn) here?
Answer: The fold change was 1.25.

Question: Which fold change does the source give for C[C@]12CC(O)C3C(CCC4=CC(=O)CC[C@@]43C)C1CCC2C(=O)CO (stereo partly drawn) here?
Answer: Its fold change is 2.3.

Question: With C#C[C@]1(O)CCC2C3CCC4=CC(=O)CCC4C3CC[C@@]21CC (stereo partly drawn) as the molecule, how does the fold change read?
Answer: The fold change was 1.25.
